Compounds without any hit were thinned out: in the full panel of roughly 79,000, 15% have a hit. Unmarked numbers belong to inactive results. Activity calls are given as the source filed them. No stated cut-off is given here; in the data, active means growth inhibition above about 70%; inactive means the rest.
Assay: NCI Yeast Anticancer Drug Screen. Data for the rad52 strain (AID 147);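 further: 0% = growth of vehicle-treated control cultures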
Details: S. cerevisiae rad52 mutant growth inhibition, active compounds read high
Protocol: Growth inhibition of yeast strains with defined genetic alterations is measured as a screen for potential anti-cancer activity. Selected strains with alterations in DNA damage repair or cell cycle control were exposed to compounds and growth inhibition was measured relative to vehicle treated controls. The strain used in this assay is rad52

| SMILES | growth inhibition (at 1.2 µM) [%] | growth inhibition (at 3.7 µM) | growth inhibition (at 11.0 µM) | growth inhibition (at 33.0 µM) | growth inhibition (at 100.0 µM) |
| --- | --- | --- | --- | --- | --- |
| COC(=O)/C=C(/C(=O)OC)C(Cl)(Cl)Cl | -32 | 7% | 47% | 97% (active) | 100% (active) |
| CCCCN(CCCC)C(=O)/C=C/c1ccccc1 | -12 | -9% | -11% | 18% | 93% (active) |
| Cc1cc(=O)oc2c(C)c3occc(=O)c3cc12 | 1 | 2% | 17% | 48% | 86% (active) |
| COc1cccc(/C=N/C(/N=C/c2cccc(OC)c2O)c2cccc(OC)c2O)c1O | 1 | 5% | 23% | 67% | 97% (active) |
| CC(C)C(C)/C=C\C(C)C1CCC2C3=CC=C4CC(O)CCC4(C)C3CCC21C (stereo not given) | -1 | -2% | -1% | -1% | 17% |
| CCCOC(=O)C(F)C(Br)C(=O)OCCC (stereo not given) | 38 | 89% (active) | 96% (active) | 96% (active) | 99% (active) |
| NNC(=O)CCc1cc2ccccc2c2ccccc12 | -15 | -10% | -5% | 26% | 99% (active) |
| Cc1csc(=S)n1OC(=O)NC1CCCCC1 | -54 | 63% | 99% (active) | 99% (active) | 99% (active) |

Reference: PubChem BioAssay (NCI)
